LmPK inh = qHTS Assay for Inhibitors of Leishmania Mexicana Pyruvate Kinase (LmPK); 290,000 tested, 0.37% active; Potency, µM (titrated, usually from 57.5 µM), for inactives: top-dose activity change, negative = inhibition, most hits filed as inhibitors; Q27686; AID 1721, 2009; purified LmPK, Kinase-Glo ATP luminescence, 1 h; note: potency is the fitted concentration of half-maximal effect; % is set by controls: 0 for no effect and ±100 for the full control effect
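Kinase-Glo luminescence read after 1 h RT reaction of 0.1 nM LmPK with 0.5 mM PEP and 0.1 mM ADP. Activity scaled between uninhibited and enzyme-free controls.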
Giardia FBPA inh = qHTS Assay for Inhibitors of Fructose-1,6-bisphosphate Aldolase from Giardia Lamblia; A8B2U2; purified Giardia FBPA; Potency, µM (doses to about 59.6 µM), for inactives: top-dose activity, negative = inhibition, hits mostly inhibitors; 290,000 tested, 0.71% active; AID 2451, 2010; note: potency is the fitted concentration of half-maximal effect; % is set by controls: 0 for no effect and ±100 for the full control effect; nearly all actives have a fitted effect of over 55% in size
Target sequence (A8B2U2 whole entry, looked up): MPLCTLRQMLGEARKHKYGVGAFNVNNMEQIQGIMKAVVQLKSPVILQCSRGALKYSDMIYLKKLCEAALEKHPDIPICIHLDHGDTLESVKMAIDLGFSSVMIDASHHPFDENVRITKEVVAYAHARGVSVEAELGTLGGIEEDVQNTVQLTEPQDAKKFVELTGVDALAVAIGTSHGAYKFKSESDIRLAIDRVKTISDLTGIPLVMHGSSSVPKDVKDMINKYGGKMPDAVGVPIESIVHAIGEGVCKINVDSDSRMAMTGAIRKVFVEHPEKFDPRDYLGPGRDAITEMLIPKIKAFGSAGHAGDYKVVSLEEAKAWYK
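40 nM FBPA preincubated 10 min at RT with compound (up to 57.5 uM final), then substrate plus GAPDH/TPI/NAD/arsenate coupling and diaphorase/resazurin added. Fluorescence read after 20 min at RT, 525/598 nm.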
RE007 growth inh = qHTS Assay for Inhibitors of the HIV-1 protein Vpr. S. pombe RE007 Vpr strain, BacTiter-Glo ATP luminescence, 24 h. Potency, µM (highest dose often 92.2 µM), for the others: at the highest dose activity change, negative = less growth, actives largely listed as inhibitors. 360,000 tested, 0.21% active. AID 651644, 2012; active = well fitted falling curve with a large enough effect; inconclusive = small, poorly fitted or top-dose-only effect; inactive = no such curve, though single readings can be large or run the other way; note: potency is the fitted concentration of half-maximal effect; % is set by controls: 0 for no effect and ±100 for the full control effect; nearly all actives have a fitted effect of over 50% in size
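Fission yeast RE007 carrying one integrated HIV-1 vpr copy, seeded at OD 0.01 in PMG+AL medium with 23 nL pinned compound. Grown 24 h at 30 degrees; viability read by BacTiter-Glo luminescence after 5 min.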
Shiga toxin inh = A qHTS for Small Molecule Inhibitors of Shiga Toxin; Vero cells, Shiga toxin protein synthesis inhibition reporter; inhibition, % at 38.7 µM; 290,000 tested, 9.2% active; AID 2315, 2010; in the data active = inhibition mostly above about 28%, no sharp cut-off; inactive = mostly below about 43%; note: 0% is about no effect
CHX counter = Cycloheximide Counterscreen for Small Molecule Inhibitors of Shiga Toxin; cell reporter, cycloheximide protein synthesis inhibition counterscreen; max response, %; 300,000 tested, 12% active; in the data active = max response mostly above about 13%, no sharp cut-off; inactive = mostly below about 14%; note: read at 38.3 µM for the half of the compounds with a filed dose; 0% is about no effect
Tb PYK inh = qHTS of Trypanosoma Brucei Inhibitors. AID 624173, 2012. TbPYK enzyme, Kinase-Glo Plus ATP luminescence, 45 min. pyruvate kinase (Trypanosoma brucei), Q57TT1. 410,000 tested, 0.12% active. Potency, µM (titrated, usually from 76.8 µM), without a hit: at the top dose activity, negative = inhibition, most hits filed as inhibitors; note: potency is the fitted concentration of half-maximal effect; % is set by controls: 0 for no effect and ±100 for the full control effect; nearly all actives have a fitted effect of over 50% in size
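TbPYK + substrate in 50 mM TEA pH 7.2, 100 mM KCl, 10 mM MgCl2, 0.05% BSA, 0.01% Tween-20; cpd pinned; ADP 130 uM final; 45 min RT; Kinase-Glo Plus 10 min; luminescence endpoint.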
Starred values were filed as active, the others as inactive; u = inconclusive; x = no result shown; [ ] = remark or other dose. The full list was thinned out, with hits kept by preference. Unless noted, calls come from the whole dose curve; as a rule, active = well fitted curve in the direction sought with a large enough effect; inconclusive = small, poorly fitted or top-dose-only effect, or another doubt; inactive = no such curve, though single readings can be large; an effect the other way counts as inactive or inconclusive.

SMILES | LmPK inh | Giardia FBPA inh | RE007 growth inh | Shiga toxin inh | CHX counter | Tb PYK inh
O=C(Nc1cccnc1)c1ccc(CSc2ccccc2)cc1 | -12% | 10% | -17% | 73* | 41* | 2%
CCC(=O)N1CCc2cc(S(=O)(=O)NC(CC(C)C)C(=O)Nc3cccc(C)c3C)ccc21 (configuration not stated) | x | x | x | x | x | -1%
O=C(/C=C/[C@H]1O[C@@H](n2ccc(=O)[nH]c2=O)[C@H](O)[C@@H]1O)NCC1CCCO1 (some centres not stated) | x | x | 45% | x | x | 3%
O=C(/C=C/c1ccc(O)cc1)c1ccccc1 | 13µM* | 8% | 50µM* | 75* | 39* | u
O=C(CCc1nc2ccccc2[nH]1)Nc1ccc2c(c1)OCO2 | 4% | -24% | -4% | 107* | 19* | 1%
Cc1ccc(C(=O)NCCc2ccccc2)cc1N1CCCC1=O | -8% | x | 4% | 26 | 13 | 0%
CCOC(=O)c1c(NC(=O)COc2ccc(Cl)cc2Cl)sc2c1CCCCC2 | x | x | x | x | x | 1%
Cc1c(C(=O)NCC(C)C)sc2nc(-c3ccc(F)cc3)cn12 | -5% | 0% | 4% | 23 | 21* | 7%
Fc1ccccc1-n1cn[nH]c1=S | 0% | u | 15% | 69* | 28* | -15%
CN(C(=O)CCN1C(=O)c2ccccc2C1=O)c1ccccc1 | 1% | -3% | -10% | -12 | 3 | 5%
COc1ccc(CCN=c2c([N+](=O)[O-])nn(-c3cccc(C)c3)n2O)cc1OC | 10% | -5% | -1% | 9 | 2 | 0%
Cc1ccc(C(=O)N[C@H](C(=O)Nc2cccc(S(=O)(=O)N3CCOCC3)c2)C(C)C)cc1 | x | x | 13% | x | x | 2%
C#CCOCCOCCOCCNc1nc(N2CCN(C(=O)[C@H]([C@@H](C)CC)n3cc(CCCN=C(N)N)nn3)CC2)nc(N2CCN(C(=O)[C@H]([C@@H](C)CC)n3cc(CCC(=O)O)nn3)CC2)n1 | x | x | -8% | x | x | 0%
COc1ccc(S(=O)(=O)N2CCC(C(=O)Nc3nccs3)CC2)cc1 | -11% | x | 67% | 101* | 42* | 2%
O=C(CC(=O)N/N=C/c1ccc(O)cc1)N/N=C/c1ccc(O)cc1 | -3% | -1% | -3% | 27 | -2 | -5%
CC(=O)Oc1ccc(Cn2cnc3cc4ccccc4cc32)cc1 | 2% | -12% | 10% | 19 | 15* | 1%
Cc1cccc(NC(=O)Cc2noc3ccccc23)c1 | -4% | -2% | -21% | 74* | 48* | -13%
COc1cccc(-c2cc(NC(C)=O)c3ncc(-c4ccc(OC)c(OC)c4)n3c2)c1 | x | x | 4% | x | x | -4%
O=C(Nc1cccc(O)c1)c1cc(-c2ccco2)on1 | u | 0% | -15% | 49* | 22* | -4%
[N-]=[N+]=Nc1nc2c(N)ncnc2n1C1OC(CO)C(O)C1O (configuration not stated) | x | -1% | x | x | x | x
CCCc1cc(-c2n[nH]c(=S)n2CC(C)C)cs1 | u | 11% | 23% | -8 | -2 | u
CSCC[C@H](NC(=O)OC(C)(C)C)C(=O)N1CCC(C(=O)N[C@@H](C)C(=O)NC(C)c2ccccc2)CC1 (some centres not stated) | -10% | -2% | -9% | -5 | -3 | 2%
C(=N\Nc1nc(-c2ccccc2)cs1)/c1ccncc1 | 0% | -11% | 35% | 51* | 43* | -8%
O=C(c1cc(-c2ccc(F)cc2)on1)N1CCCC1 | -13% | 4% | -15% | 66* | 50* | -1%
O=C(N/N=C/c1cccs1)c1ccc(NC(=O)c2ccccc2Cl)cc1 | 0% | 5% | 16% | -6 | 5 | -5%
SMILES | LmPK inh | Giardia FBPA inh | RE007 growth inh | Shiga toxin inh | CHX counter | Tb PYK inh
CCc1ccc2[nH]c(=O)c(CN(Cc3ccccc3)Cc3nnnn3Cc3ccco3)cc2c1 | 2% | -10% | 1% | 72* | 24* | -7%
CCc1ccc(NC(=O)[C@H](C)NC(=O)C2CCN(C(=O)[C@@H](N)Cc3ccccc3)CC2)cc1 | 0% | u | 5% | 23* | 16* | 6%
Nc1ccc2oc3ccccc3c2c1 | 1% | u | -4% | 4 | 14 | -6%
Nc1c(Cl)ncnc1N/N=C/c1ccncc1 | -4% | -13% | -15% | -4 | 12 | -2%
Cc1nccc(-c2sc(-c3cccs3)nc2C)n1 | -5% | 2% | -12% | 58* | 36* | -4%
O=C(OCc1cccc2ccccc12)c1ccc2c(=O)[nH]c(CN3CCOCC3)nc2c1 | 12% | 3% | -6% | 16 | -3 | 0%
CCOC(=O)N1CCC(Nc2nc3ccccc3n3nnnc23)CC1 | -4% | 6% | 28% | 54 | 19* | 3%
Cn1c(NC(=O)/C=C/c2ccccc2)cc(=O)n(C)c1=O | 5% | 3% | 4% | 31 | 34* | -5%
Nc1c(-c2ccccc2)cnn1-c1cccc([N+](=O)[O-])c1 | 1% | -2% | u | 81* | 31* | -5%
O=C(CN1C(=O)NC2(CCCC2)C1=O)OCC(=O)c1cccc(Cl)c1 | x | x | 21% | x | x | -2%
O=C(CSc1nnc(-c2cccs2)o1)N1CCOCC1 | 2% | -5% | -6% | -5 | -2 | -3%
CCCC(=O)c1cc2c(cc1NC(=O)c1cccs1)OCCO2 | 4% | 2% | 22% | -7 | -5 | -2%
CCOC(=O)c1ccc(NC(=O)CCc2c(C)nc3cc(-c4ccc(OC)cc4OC)nn3c2C)cc1 | x | x | x | x | x | -1%
O=C(O)C1C2C=CC(O2)C1C(=O)Nc1ccc2c(c1)OCCO2 (configuration not stated) | -2% | -19% | x | 132* | 75* | x
COc1cc(C(C)=O)ccc1Oc1ccc(S(=O)(=O)N2CCOCC2)cn1 | x | x | 2% | x | x | 8%
Brc1c(-c2ccccc2)nc2n1Cc1ccccc1-2 | -12% | -1% | -21% | 141* | 52* | 3%
Cc1cccc(/C=N/n2c(COc3ccccc3)n[nH]c2=S)c1 | 0% | u | 18% | -5 | 9 | u
CCOC(=O)/C=C/c1cc(F)c(S(=O)(=O)N2CCN(S(=O)(=O)c3ccc4c(c3)OCCO4)CC2)cc1F | x | x | x | 21 | -4 | x
Cc1ccccc1OCc1ccc(C(=O)N2CC(C)OC(C)C2)o1 (configuration not stated) | -2% | 2% | 6% | -12 | 4 | 7%
CSC1=NCCN1C(=O)Cc1ccc(-c2ccccc2)cc1 | -2% | 2% | -9% | 42* | 20 | -3%
CCC(=O)Nc1cccc(NC(=S)NC(=O)c2ccc(Cl)cc2Cl)c1 | 2% | -7% | 0% | 23 | 42* | -3%
C/C(CC(=O)Nc1cccc(Br)c1)=N\NC(=O)c1ccc(O)cc1O | 0% | -1% | -2% | 65* | 31* | -4%
Oc1ccc(Cl)cc1-c1cc(-c2ccccc2Cl)[nH]n1 | 2% | -9% | 40% | 52* | 23* | 2%
CCOc1cc(Br)cc(/C=N/NC(=O)c2cccnc2)c1O | -4% | u | 7% | -1 | -2 | -3%
Cc1cc(C)cc(OCC(=O)O/N=C(\N)c2cccnc2)c1 | -4% | 4% | -6% | 34 | 16* | 0%
COc1ccc(-n2cc(C(=O)Nc3ccccc3C#N)c3ccccc3c2=O)cc1 | x | x | x | x | x | -1%

Screens: PubChem, National Center for Advancing Translational Sciences (NCATS)
